Assay [1] can be described thus: qHTS assay for small molecule agonists of the p53 signaling pathway (AID 651631; calls by dose curve; also: nearly all actives have a fitted effect of over 15% in size; also: potency is read from the fitted curve at half-maximal effect). Put shortly:
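Stably transfected HCT-116 cells (beta-lactamase behind p53 response elements) get compounds after a 5 h settling period; 16 h later at 37 °C, FRET substrate is loaded and fluorescence read after 2 h.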
A general note: In qHTS, concentration-response curves come from the screen itself.

A short description of assay [2]: qHTS assay for small molecules that induce genotoxicity in human embryonic kidney cells expressing luciferase-tagged ATAD5 (AID 651632). Also: nearly all actives have a fitted effect of over 15% in size. In a few lines: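 Luminescence read-out: after 16 hr compound exposure at 37C, ATAD5-luciferase HEK293T cells received Amplite, 30 min RT, then CCD imaging. A rise in signal marks genotoxic stress.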
A short description of assay [3]: qHTS assay for small molecule agonists of the p53 signaling pathway - cell viability (AID 651633; calls by dose curve; also: nearly all actives have a fitted effect of over 30% in size; also: potency is read from the fitted curve at half-maximal effect). In a few lines: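 p53RE-bla cells, seeded at 4,000 per well and rested 5 h at 37 C/5% CO2, received compounds in DMSO for 16 h at 37 C. CellTiter-Glo was then added, and luminescence was read after 30 min at room temperature to gauge cytotoxicity.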
Assay [4] in a line: qHTS assay for small molecules that induce genotoxicity in human embryonic kidney cells expressing luciferase-tagged ATAD5 - cell viability (AID 651634; calls by dose curve; also: nearly all actives have a fitted effect of over 25% in size; also: potency is read from the fitted curve at half-maximal effect). In a few lines: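 HEK293T ATAD5-luc cells, 2,000/well; compound 15.5 hr, 37C/5% CO2; CellTiter-Fluor 30 min, 37C; fluorescence read.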
Assay [5] can be described thus: qHTS assay for small molecule disruptors of the mitochondrial membrane potential - cell viability (AID 720634; calls by dose curve; also: nearly all actives have a fitted effect of over 20% in size; also: potency is read from the fitted curve at half-maximal effect). In a few lines: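 Luminescence from CellTiter-Glo (ATP content) gave viability in HepG2 cells, read in the same wells as the MMP dye assay after 1 hr compound exposure at 37 C.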
A short description of assay [6]: qHTS assay for small molecule disruptors of the mitochondrial membrane potential (AID 720635). Also: potency is read from the fitted curve at half-maximal effect. Put shortly: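 HepG2 cells (2,000/well) attached overnight at 37C, then took compound for 1 hr at 37C, 5% CO2. Mito-MPS dye was added for 30 min; fluorescence was read at 490/535 nm (monomers) and 540/590 nm (aggregates).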
A short description of assay [7]: qHTS assay to test for compound auto fluorescence at 590 nm (red) in HepG2 cells (AID 720674). In a few lines:
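Rose Bengal sodium served as the red fluorophore standard. HepG2 monolayers (overnight attachment, MEM with 10% FBS) were exposed to test compounds for 1 hr at 37 C and read at Ex 540/Em 590 nm.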

Assay [8] can be described thus: qHTS assay to test for compound auto fluorescence at 535 nm (green) in HepG2 cells (AID 720675).
Assay [9] is described as follows: qHTS assay to test for compound auto fluorescence at 460 nm (blue) in HEK293 cells (AID 720678). Put shortly: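 Auto fluorescence in the blue band was quantified as triamterene equivalency. HEK293 cells were seeded at 2,000/well, dosed after a 4-5 hr attachment, and kept overnight at 37C before the 405/460 nm reading.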
The nature of assay [10]: qHTS assay to test for compound auto fluorescence at 590 nm (red) in HEK293 cells (AID 720679). In a few lines: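 Autofluorescence equivalency to Rose Bengal sodium, 540/590nm, in HEK293 cells exposed overnight to 23 nL compound per well.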

“And” between values parts separate entries of the source, which are not always exact repeats. Equal values may be shown once. Results filed as inconclusive are left out. Some structures have more than one record in an assay (separate samples or runs), and their calls can disagree. The source made the active and inactive calls. Unless noted, calls follow the shape of the dose curve; as a rule, active = well fitted curve in the direction sought with a large enough effect in the repeat runs; inconclusive = weak or mixed curves; inactive = no such curve, though single readings can be large; an effect the other way counts as inactive or inconclusive. Non-standard residues stand in square brackets, D forms with d. Residues, ends and D or L forms follow the SMILES beside them. Orn = NCCC[C@H](N)C(=O)O

For `O=C(O)COc1ccc(C(=O)c2cccs2)c(Cl)c1Cl`, the Potency entry in assay [1], in [2], in assay [3], in assay [4], in assay [5] and in [6] was “inactive” in each case. The Potency result in assay [8] and in assay [9] was “inactive” in each case. Further, the call in assay [7] and in [10] was inactive.

Regarding `CC(C)C[C@@H]1NC(=O)[C@H](CCCN)NC(=O)[C@H](C(C)C)NC(=O)[C@@H]2CCCN2C(=O)[C@@H](Cc2ccccc2)NC(=O)[C@H](CC(C)C)NC(=O)[C@H](CCCN)NC(=O)[C@H](C(C)C)NC(=O)[C@@H]2CCCN2C(=O)[C@@H](Cc2ccccc2)NC1=O` (cyclo(V[Orn]L[dF]PV[Orn]L[dF]P)), the Potency in assay [1] was 1.88 µM (active); in assay [3], 2.66 µM (active); in assay [4] it was 2980 nM (active); in [5] it was 13.3 µM (active); in assay [6] it was 237 nM (active). Moreover, the Potency result in assay [2], in assay [8] and in assay [9] was “inactive” each time. Besides, the compound was called inactive in assay [7] and in assay [10].

Turning to `CC(C)=CCC/C(C)=C/CC/C(C)=C/CC/C=C(\C)CC/C=C(\C)CCC=C(C)C`, the Potency result in assay [1], in assay [2], in assay [3], in [4], in [5] and in assay [6] was “inactive” each time. For the same compound, the Potency result in assay [8] and in assay [9] was “inactive” each time. Moreover, the compound was called inactive in [7] and in assay [10].

With `Cc1cc(C(=O)NCCc2ccc(S(=O)(=O)NC(=O)NN3CCCCCC3)cc2)no1`, the Potency result in assay [1], in assay [2], in assay [3], in [4], in assay [5] and in assay [6] was “inactive” each time. Further, the Potency entry in assay [8] and in [9] was “inactive” each time. For the same compound, the result in assay [7] and in [10] was inactive.

Take `CC12CCC(C[N+](C)(CCC[N+](C)(C)C)C1)C2(C)C` (stereo not given): the Potency result in assay [1], in assay [2], in assay [3], in [4], in assay [5] and in assay [6] was “inactive” in each case. The Potency result in assay [8] and in assay [9] was “inactive” in each case. The compound was classed as inactive in assay [7] and in assay [10].

Turning to `CC(C)CCC[C@@H](C)[C@H]1CC[C@H]2[C@@H]3CC[C@@H]4C[C@H](O)CC[C@]4(C)[C@H]3CC[C@]12C`, the Potency entry in assay [1], in assay [2], in assay [3], in assay [4], in assay [5] and in assay [6] was “inactive” throughout. The Potency entry in [8] and in assay [9] was “inactive” throughout. Moreover, the compound was classed as inactive in assay [7] and in assay [10].

For `CC(C)=CCC/C(C)=C/CC/C(C)=C/CC/C(C)=C/CC1=C(C)C(=O)c2ccccc2C1=O`, the Potency result in assay [1], in [2], in assay [3], in [4], in assay [5] and in assay [8] was “inactive” throughout. For the same compound, in assay [9], the Potency result was “inactive”. Further, the Potency entry in assay [6] is “inactive and 13.3 µM (active)”. Besides, the result in assay [7] and in assay [10] was inactive.

For `NC(=O)[C@@H]1C[C@]2(NC(=O)NC2=O)c2cc(F)ccc2O1`, the Potency entry in [1], in [2], in [3], in assay [4], in assay [5] and in [6] was “inactive” each time. In addition, the Potency entry in assay [8] and in [9] was “inactive” throughout. Besides, the compound was classed as inactive in assay [7] and in [10].

Turning to `CSCC[C@H](NC(=O)[C@H](Cc1ccc(OS(=O)(=O)O)cc1)NC(=O)[C@@H](N)CC(=O)O)C(=O)NCC(=O)N[C@@H](Cc1c[nH]c2ccccc12)C(=O)N[C@@H](CCSC)C(=O)N[C@@H](CC(=O)O)C(=O)N[C@@H](Cc1ccccc1)C(N)=O`, the Potency result in [1], in assay [2], in assay [3], in [4], in assay [5] and in assay [6] was “inactive” throughout. In addition, the Potency entry in assay [8] and in assay [9] was “inactive” in each case. The compound was called inactive in [7] and in assay [10].

In the case of `CCN(CC)C(=O)[C@]1(c2ccccc2)C[C@@H]1CN`, the Potency entry in assay [1], in [2], in assay [3], in [4], in assay [5] and in [6] was “inactive” in each case. Further, the Potency entry in assay [8] and in [9] was “inactive” throughout. The outcome in assay [7] and in [10] was inactive.

Consider `O=C(Cn1cnnn1)N[C@@H]1C(=O)N2C(C(=O)O)=C(CSc3nncs3)CS[C@H]12`, for which the Potency result in [1], in assay [2], in assay [3], in assay [4], in assay [5] and in [6] was “inactive” in each case. Moreover, the Potency result in assay [8] and in assay [9] was “inactive” in each case. Moreover, the call in [7] and in [10] was inactive.

As to `NC[C@@H]1CC[C@@H](N)[C@@H](O[C@H]2[C@H](O)[C@@H](O[C@H]3O[C@H](CO)[C@@H](O)[C@H](N)[C@H]3O)[C@H](N)C[C@@H]2N)O1`, the Potency entry in assay [1], in assay [2], in assay [3], in [4], in assay [5] and in assay [6] was “inactive” throughout. In addition, the Potency entry in assay [8] and in assay [9] was “inactive” in each case. Also, the call in assay [7] and in assay [10] was inactive.

For `CCCCCN=C(N)N/N=C/c1c[nH]c2ccc(OC)cc12`, the Potency result in assay [1], in assay [2], in assay [3], in assay [4], in [5] and in [6] was “inactive” in each case. The Potency result in [8] and in assay [9] was “inactive” each time. In addition, the result in assay [7] and in assay [10] was inactive.

Turning to `O=C1CCC/C=C\CCCCCCCCCC1`, the Potency entry in assay [1], in assay [2], in assay [3], in [4], in assay [5] and in [8] was “inactive” in each case. Moreover, in assay [9], the Potency result is “inactive”. For the same compound, the Potency in assay [6] was 68600 nM (active). Also, the compound was classed as inactive in assay [7] and in assay [10].

For the compound `O=C1c2ccccc2CN2C(=O)c3ccccc3CN12`, the Potency result in [1], in assay [2], in assay [3], in assay [4], in assay [5] and in assay [6] was “inactive” in each case. For the same compound, the Potency result in assay [8] and in assay [9] was “inactive” each time. In addition, the result in assay [7] and in assay [10] was inactive.

Consider `CC(=O)Oc1cc(C(F)(F)F)ccc1C(=O)O`, for which the Potency result in assay [1], in [2], in assay [3], in assay [4], in assay [5] and in assay [6] was “inactive” each time. Further, the Potency entry in assay [8] and in [9] was “inactive” each time. Besides, the compound was called inactive in assay [7] and in [10].

Consider `COc1cc(/C=C/C(=O)CC(=O)/C=C/c2ccc(O)c(OC)c2)ccc1O`, for which the Potency in [1] is 13.3 µM (active) and 13.8 µM (active); in [3], 18.8 µM (active) and 54.8 µM (active); in assay [5], 11.9 µM (active) and 21.8 µM (active); in assay [6] it was 750 nM (active) and 1.68 µM (active) and 548 nM (active). Besides, the Potency result in [2], in assay [4], in [8] and in [9] was “inactive” throughout. The compound was called inactive in assay [7] and in [10].

Source of the values: PubChem BioAssay (Tox21).
